This is an account of results in the supplement of paper PMC6555819.

Assay in all cases: PBM binding z-score (relative to random genomic background probes); higher = stronger binding; sequences stand for … in GC…GCGATTGACAGCGTAGAATGAAGG
Experiment [1] has as its system FXR:RXRa (NR concentration 270 nM, RXRa partner concentration 90 nM). A digest of the protocol: (§1)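 Binding z-scores were set against random background probes. The data came from custom Agilent 4×180K protein-binding microarrays carrying double-stranded probes with 34-nt variable regions, incubated 1 h with ligand-free nuclear receptor dimers. Partner-specific antibodies detected binding, and scanned fluorescence was regression-normalized.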

For experiment [2], the system named is LXRa:RXRa (NR concentration 270 nM, RXRa partner concentration 90 nM). A digest of the protocol: as §1
In experiment [3] the test system is LXRa homodimer (NR concentration 270 nM). A digest of the protocol: as §1
The subject of experiment [4] is LXRb:RXRa (NR concentration 270 nM, RXRa partner concentration 90 nM). The gist of the method: as §1
Experiment [5] concerns LXRb homodimer (NR concentration 270 nM). The gist of the method:
as §1

Experiment [6] concerns PPARa:RXRa (NR concentration 270 nM, RXRa partner concentration 90 nM). A digest of the protocol:
as §1

Experiment [7] deals with PPARg:RXRa (NR concentration 180 nM, RXRa partner concentration 90 nM). The gist of the method: as §1
Experiment [8] relates to PPARg:RXRa 270nM:90nM, anti-RXR (NR concentration 270 nM, RXRa partner concentration 90 nM). The gist of the method:
as §1

Experiment [9] concerns PPARg:RXRa 30nM:10nM, anti-RXR (NR concentration 30 nM, RXRa partner concentration 10 nM). A digest of the protocol: as §1
Experiment [10] deals with PPARg:RXRa 90nM:30nM, anti-RXR (NR concentration 90 nM, RXRa partner concentration 30 nM). A digest of the protocol: as §1
For experiment [11], the system named is PPARg:RXRa DBDmut IVT, anti-RXR (DBD mutation: RXRa K156A/R161A, NR concentration 270 nM, RXRa partner concentration 90 nM). A digest of the protocol:
as §1

Experiment [12] has as its system PPARg:RXRa IVT, anti-PPARg (NR concentration 270 nM, RXRa partner concentration 90 nM). A digest of the protocol: as §1
Experiment [13] has as its system PPARg DBDmut:RXRa IVT, anti-PPARg (DBD mutation: PPARg1 K132A/R137A, NR concentration 270 nM, RXRa partner concentration 90 nM). The gist of the method:
as §1

Experiment [14] has as its system PPARg DBDmut IVT, anti-PPARg (DBD mutation: PPARg1 K132A/R137A, NR concentration 270 nM). A digest of the protocol: as §1
For experiment [15], the system named is PPARg homodimer (NR concentration 180 nM). A digest of the protocol: as §1
In experiment [16] the test system is PXR:RXRa (NR concentration 270 nM, RXRa partner concentration 90 nM). The gist of the method:
as §1

Experiment [17] relates to PXR homodimer (NR concentration 270 nM). A digest of the protocol: as §1
For experiment [18], the system named is RARa:RXR (NR concentration 270 nM, RXRa partner concentration 90 nM). The gist of the method:
as §1

The subject of experiment [19] is RARa homodimer (NR concentration 270 nM). The gist of the method: as §1
In experiment [20] the test system is RARb:RXRa (NR concentration 270 nM, RXRa partner concentration 90 nM). The gist of the method: as §1

Turning to ATCTCTTGGTAAAAGTTCAGTGAATCCCGAGGAT, the PBM binding z-score in experiment [1] came out at 0.493; in experiment [2] it was 1.23; in [3], 1.42; in experiment [4] it was 0.868; in experiment [5] it was 1.09; in experiment [6], 1.58. Besides, the PBM binding z-score is 1.87 in experiment [7]; 4.15 in [8]; 1.88 in experiment [9]; 3.88 in experiment [10]; -0.122 in [11]; 0.894 in experiment [12]. The PBM binding z-score turned out to be 0.627 in experiment [13]; 0.652 in experiment [14]; 1.46 in [15]; 1.83 in [16]; 1.58 in experiment [17]; 1.1 in experiment [18]. The PBM binding z-score in [19] was found to be 1.12; in experiment [20], 2.37.
Regarding TCGGGTAGGTTACCAATGGGGCATTCAGCTTTCT, the PBM binding z-score in experiment [1] was 0.661; in experiment [2] it was 1.91; in experiment [3] it was 0.192; in experiment [4], 1.61; in experiment [5], 0.113; in [6] it was 1.22. The PBM binding z-score in [7] came out at 0.0871; in experiment [8] it was 1.31; in experiment [9] it was 1.96; in [10], 1.63; in experiment [11], 1.78; in experiment [12], 1.82. Besides, the PBM binding z-score in [13] was 0.338; in experiment [14], -0.222; in experiment [15], 0.725; in experiment [16], 0.647; in [17], -0.198; in experiment [18], 0.735. The PBM binding z-score in [19] amounted to 0.0772; in [20], 1.41.
Take TCTAGCAGGCCAGAGGGTCCCTCAAGAGGTACGG: the PBM binding z-score is -1.21 in experiment [1]; -0.594 in [2]; -0.832 in experiment [3]; -1.08 in experiment [4]; -1.75 in experiment [5]; -0.293 in [6]. Also, the PBM binding z-score in experiment [7] was 0.254; in [8] it was 1.14; in experiment [9], 1.15; in [10], 0.873; in experiment [11], 0.4; in [12] it was -0.351. Moreover, the PBM binding z-score in experiment [13] was -0.654; in [14], -1.83; in experiment [15], -0.97; in experiment [16], -0.673; in [17], -1.06; in [18], -0.482. In addition, the PBM binding z-score in experiment [19] is -1.2; in [20] it was -0.136.
As to CGTTAAAGTTCAACTAAGGTAACGTAAAGCACGC, the PBM binding z-score in [1] was determined as 7.01; in experiment [2], 6.26; in [3], 4.48; in [4] it was 4.01; in experiment [5], 1.89; in experiment [6], 4.8. Moreover, the PBM binding z-score in [7] was determined as 3.71; in experiment [8], 4.36; in [9], 1.66; in experiment [10] it was 3.27; in [11] it was 0.607; in experiment [12] it was 1.7. Further, the PBM binding z-score was 1.25 in [13]; 1.18 in [14]; 2.84 in experiment [15]; 5.26 in experiment [16]; 3.31 in experiment [17]; 3.9 in experiment [18]. The PBM binding z-score in experiment [19] came to 1.26; in [20] it was 5.17.
With CCGACTGGGGTAGAAAGGTTACCATACCATCCGG, the PBM binding z-score in experiment [1] was 0.17; in experiment [2], 0.786; in experiment [3] it was -0.133; in experiment [4], 1.06; in experiment [5] it was -1.02; in experiment [6] it was 2.58. Besides, the PBM binding z-score in [7] was 2.04; in experiment [8], 3.63; in experiment [9], 1.08; in experiment [10], 3.32; in experiment [11], 0.466; in experiment [12], 1.2. Also, the PBM binding z-score is -1.23 in experiment [13]; -0.59 in experiment [14]; 1.69 in experiment [15]; 1.32 in [16]; -0.0597 in experiment [17]; 2.45 in experiment [18]. For the same sequence, the results for the PBM binding z-score in experiment [19] and in [20] were 0.375 and 1.72, respectively.
For the sequence TCATATAGGTGAACAGGTGAAAGTCCGTAAGTTA, the PBM binding z-score in [1] was determined as 1.35; in [2], 1.14; in [3] it was 0.444; in [4], 1.22; in experiment [5] it was 0.00841; in experiment [6], 3.47. For the same sequence, the PBM binding z-score in [7] amounted to 4.77; in experiment [8] it was 4.6; in experiment [9], 4.3; in experiment [10], 4.44; in experiment [11], 6.52; in [12] it was 6.31. The PBM binding z-score in experiment [13] stood at 1.63; in experiment [14], 1.36; in [15] it was 1.1; in [16] it was 1; in experiment [17], 0.638; in experiment [18], 1.46. Moreover, the PBM binding z-score was 0.907 in experiment [19] and 1.64 in experiment [20].
